PubChem BioAssay (NCATS)
Records with an inconclusive call do not appear. Active and inactive are the calls of the source. Calls come from the whole dose curve; as a rule, active = well fitted inhibition curve with a large enough effect; inconclusive = small, poorly fitted or top-dose-only effect; inactive = flat fitted curve, though single readings scatter.

What was measured:
Test in all cases: qHTS profiling for inhibitors of Plasmodium falciparum proliferation (AID 504749); note: nearly all actives have a fitted effect of over 60% in size
Details in all cases: P. falciparum in erythrocytes, SYBR Green DNA, 72 h; series mostly up to 28.7 µM
[1] = system: 7G8
Summary of the method: (§1)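 Infected RBCs, 0.3% parasitemia/2.5% Hct final; cpd 72 h, 37 C, 5% CO2; lysis buffer with saponin/triton/SYBR Green I, o/n RT dark; FI 485/535; norm. to artemisinin (0.29 uM) and DMSO.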

[2] = system: AS120
Summary of the method: as §1

[3] = system: ATS95
Summary of the method: as §1

[4] = system: C2A
Summary of the method: as §1

[5] = system: CP191
Summary of the method: as §1

[6] = system: CP203
Summary of the method: as §1

[7] = system: CP211
Summary of the method: as §1

[8] = system: CP215
Summary of the method: as §1

[9] = system: CP217
Summary of the method: as §1

[10] = system: CP237
Summary of the method: as §1

[11] = system: CP252
Summary of the method: as §1

[12] = system: CP256
Summary of the method: as §1

[13] = system: CP268
Summary of the method: as §1

[14] = system: CP269
Summary of the method: as §1

[15] = system: CP305
Summary of the method: as §1

[16] = system: P93_24
Summary of the method: as §1

[17] = system: PC26
Summary of the method: as §1

[18] = system: PC49
Summary of the method: as §1

[19] = system: TAB109
Summary of the method: as §1

[20] = system: W2
Summary of the method: as §1

Measured: Potency
Potency is the fitted concentration of half-maximal effect.

C[C@@]12C(=O)OC(=O)[C@]1(C)[C@H]1CC[C@@H]2O1
active: [1] 2.82 µM | [2] 3.55 µM | [3] 3.98 µM | [4] 3.98 µM | [5] 1.58 µM | [6] 2.56 µM | [7] 5.1 µM | [8] 2.28 µM | [9] 2.51 µM | [10] 1.26 µM | [11] 3.98 µM | [12] 3.98 µM | [13] 2.87 µM | [14] 2.56 µM | [15] 2.87 µM | [16] 3.98 µM | [17] 2.87 µM | [18] 2.24 µM | [19] 2.82 µM | [20] 2.28 µM

C=C1CCC2[C@](C)(CO)C(O)CC[C@]2(C)C1C/C=C1/C(=O)OCC1O (stereo not given in full)
inactive: [13]

CC(/C=C1\SC(=S)N(CC(=O)O)C1=O)=C\c1ccccc1
inactive: [1] | [2] | [3] | [4] | [5] | [6] | [7] | [8] | [9] | [10] | [11] | [12] | [14] | [15] | [16] | [17] | [18] | [19] | [20]
